# Measured values taken from PubChem BioAssay AID1159580 (chemical genetic matrix, 2015).
# Values joined by “and” are separate entries in the source; they are usually repeats but may differ in a detail not shown here. Identical values can stand only once. In all, about 5,500 compounds went through this assay and about 2,000 (36%) were called active. About 18% were inconclusive and are not listed. Rule as the data show it: active = normalized growth mostly below about 0.91 (no sharp cut-off); inconclusive = no clear call, values can overlap the other calls; inactive = mostly above about 0.92. The list shows a part of the results. The source holds several records for some structures; these can differ, active in one and inactive in another.
# Test: chemical genetic growth profiling, strain panel (AID 1159580);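 also: tested at 20 µM; growth read once vehicle control cultures reached saturation at 30 °C; 1 = growth at the plate median or of vehicle wells; lower values mean less growth of the strain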
# Settings: S. cerevisiae deletion strains, growth OD
compound,measurement,setting,value
CCCCCCCCCCC/C=C\C(C)(C)/C=C\CCCC(=O)O,normalized growth,"locus YAL040C, strain CLN3, stronger effect = lower value",1.02 (inactive)
same,normalized growth,"locus YCL061C, strain MRC1 (second series), stronger effect = lower value",1.04 (inactive)
same,normalized growth,"locus YDR150W, strain NUM1, stronger effect = lower value",1.01 (inactive)
same,normalized growth,"locus YDR363W, strain ESC2, stronger effect = lower value",1.04 (inactive)
same,normalized growth,"locus YER002W, strain NOP16, stronger effect = lower value",1.04 (inactive)
same,normalized growth,"locus YJR075W, strain HOC1, stronger effect = lower value",1.02 (inactive)
same,normalized growth,"locus YMR263W, strain SAP30, stronger effect = lower value",1.03 (inactive)
same,normalized growth,"locus YMR307W, strain GAS1, stronger effect = lower value",0.974 (inactive)
same,normalized growth,"locus YNL128W, strain TEP1, stronger effect = lower value",0.996 (inactive)
same,normalized growth,"locus YNL153C, strain GIM3, stronger effect = lower value",0.967 (inactive)
same,normalized growth,"locus YNL175C, strain NOP13, stronger effect = lower value",1.01 (inactive)
same,normalized growth,"locus YNL197C, strain WHI3, stronger effect = lower value",0.985 (inactive)
same,normalized growth,"locus YNL224C, strain SQS1, stronger effect = lower value",1 (inactive)
same,normalized growth,"locus YNL322C, strain KRE1, stronger effect = lower value",1.02 (inactive)
same,normalized growth,"locus YOR083W, strain WHI5 (second series), stronger effect = lower value",0.965 (inactive)
same,normalized growth,"locus YPL055C, strain LGE1, stronger effect = lower value",1.08 (inactive)
C=CCCCCCCCCC(=O)O,normalized growth,"locus YAL021C, strain ccr4, stronger effect = lower value",0.996 (inactive) and 1 (inactive)
same,normalized growth,"locus YAL026C, strain drs2, stronger effect = lower value",0.984 (inactive) and 0.932 (inactive)
same,normalized growth,"locus YAL030W, strain snc1, stronger effect = lower value",0.973 (inactive) and 0.992 (inactive)
same,normalized growth,"locus YBL061C, strain skt5, stronger effect = lower value",0.968 (inactive) and 1 (inactive)
same,normalized growth,"locus YBR009C, strain hhf1, stronger effect = lower value",0.977 (inactive) and 0.983 (inactive)
same,normalized growth,"locus YBR023C, strain chs3, stronger effect = lower value",0.977 (inactive) and 0.985 (inactive)
same,normalized growth,"locus YBR171W, strain sec66, stronger effect = lower value",0.983 (inactive) and 0.976 (inactive)
same,normalized growth,"locus YBR231C, strain swc5, stronger effect = lower value",0.989 (inactive) and 1.01 (inactive)
same,normalized growth,"locus YBR279W, strain paf1, stronger effect = lower value",0.975 (inactive) and 0.985 (inactive)
same,normalized growth,"locus YCL011C, strain gbp2, stronger effect = lower value",0.978 (inactive) and 0.989 (inactive)
same,normalized growth,"locus YCL016C, strain dcc1, stronger effect = lower value",0.988 (inactive) and 0.992 (inactive)
same,normalized growth,"locus YCL061C, strain MRC1, stronger effect = lower value",0.99 (inactive) and 0.991 (inactive)
same,normalized growth,"locus YCL069W, strain vba3, stronger effect = lower value",0.989 (inactive) and 0.991 (inactive)
same,normalized growth,"locus YCR088W, strain abp1, stronger effect = lower value",0.978 (inactive) and 1 (inactive)
same,normalized growth,"locus YDL005C, strain med2, stronger effect = lower value",0.962 (inactive) and 1 (inactive)
same,normalized growth,"locus YDL040C, strain nat1, stronger effect = lower value",0.974 (inactive) and 0.994 (inactive)
same,normalized growth,"locus YDR001C, strain nth1, stronger effect = lower value",0.978 (inactive) and 1 (inactive)
same,normalized growth,"locus YDR069C, strain doa4, stronger effect = lower value",0.984 (inactive) and 0.997 (inactive)
same,normalized growth,"locus YDR137W, strain rgp1, stronger effect = lower value",0.988 (inactive) and 0.986 (inactive)
same,normalized growth,"locus YDR159W, strain sac3, stronger effect = lower value",1 (inactive) and 1.06 (inactive)
same,normalized growth,"locus YDR195W, strain ref2",1 (inactive) and 1.09 (inactive)
same,normalized growth,"locus YDR297W, strain sur2, stronger effect = lower value",0.978 (inactive) and 0.998 (inactive)
same,normalized growth,"locus YDR334W, strain swr1, stronger effect = lower value",0.988 (inactive) and 0.976 (inactive)
same,normalized growth,"locus YDR335W, strain msn5, stronger effect = lower value",0.981 (inactive) and 0.965 (inactive)
same,normalized growth,"locus YDR392W, strain spt3, stronger effect = lower value",0.898 (inactive) and 0.647 (active)
same,normalized growth,"locus YEL003W, strain gim4, stronger effect = lower value",0.984 (inactive) and 0.981 (inactive)
same,normalized growth,"locus YEL037C, strain rad23, stronger effect = lower value",0.969 (inactive) and 0.972 (inactive)
same,normalized growth,"locus YEL061C, strain CIN8 (second series), stronger effect = lower value",0.982 (inactive) and 0.992 (inactive)
same,normalized growth,"locus YER015W, strain faa2, stronger effect = lower value",0.985 (inactive) and 0.992 (inactive)
same,normalized growth,"locus YER016W, strain bim1, stronger effect = lower value",0.978 (inactive) and 0.985 (inactive)
same,normalized growth,"locus YER111C, strain swi4, stronger effect = lower value",0.981 (inactive) and 1 (inactive)
same,normalized growth,"locus YER155C, strain BEM2 (second series), stronger effect = lower value",0.977 (inactive) and 0.947 (inactive)
same,normalized growth,"locus YFR010W, strain ubp6, stronger effect = lower value",1.02 (inactive) and 0.951 (inactive)
same,normalized growth,"locus YGL167C, strain pmr1, stronger effect = lower value",0.961 (inactive) and 0.995 (inactive)
same,normalized growth,"locus YGL173C, strain kem1, stronger effect = lower value",0.984 (inactive) and 0.975 (inactive)
same,normalized growth,"locus YGL227W, strain vid30, stronger effect = lower value",0.97 (inactive) and 1 (inactive)
same,normalized growth,"locus YGL240W, strain doc1, stronger effect = lower value",0.976 (inactive) and 0.911 (inactive)
same,normalized growth,"locus YGL253W, strain hxk2, stronger effect = lower value",0.983 (inactive) and 0.978 (inactive)
same,normalized growth,"locus YHR013C, strain ard1, stronger effect = lower value",1.21 [resistant] (active) and 0.965 (inactive)
same,normalized growth,"locus YHR027C, strain rpn1, stronger effect = lower value",0.981 (inactive) and 0.971 (inactive)
same,normalized growth,"locus YHR030C, strain SLT2, stronger effect = lower value",0.948 (inactive) and 0.105 (active)
same,normalized growth,"locus YHR079C, strain IRE1, stronger effect = lower value",0.979 (inactive) and 0.111 (active)
same,normalized growth,"locus YHR142W, strain chs7, stronger effect = lower value",1.01 (inactive) and 0.926 (inactive)
same,normalized growth,"locus YJL092W, strain hpr5, stronger effect = lower value",0.979 (inactive) and 0.99 (inactive)
same,normalized growth,"locus YJL095W, strain BCK1 (second series), stronger effect = lower value",0.98 (inactive) and 0.996 (inactive)
same,normalized growth,"locus YJL095W, strain BCK1, stronger effect = lower value",0.974 (inactive) and 0.136 (active)
same,normalized growth,"locus YJL115W, strain asf1, stronger effect = lower value",0.974 (inactive) and 0.969 (inactive)
same,normalized growth,"locus YJL129C, strain trk1, stronger effect = lower value",0.984 (inactive) and 0.778 (active)
same,normalized growth,"locus YJL154C, strain vps35, stronger effect = lower value",0.978 (inactive) and 0.995 (inactive)
same,normalized growth,"locus YJL164C, strain tpk1, stronger effect = lower value",0.973 (inactive) and 0.929 (inactive)
same,normalized growth,"locus YJL166W, strain qcr8, stronger effect = lower value",0.993 (inactive) and 0.959 (inactive)
same,normalized growth,"locus YJL187C, strain SWE1, stronger effect = lower value",0.979 (inactive) and 0.99 (inactive)
same,normalized growth,"locus YJR066W, strain TOR1, stronger effect = lower value",0.928 (inactive) and 0.0525 (active)
same,normalized growth,"locus YKL160W, strain elf1, stronger effect = lower value",0.997 (inactive) and 0.97 (inactive)
same,normalized growth,"locus YKR026C, strain gcn3, stronger effect = lower value",0.951 (inactive) and 0.98 (inactive)
same,normalized growth,"locus YKR091W, strain srl3, stronger effect = lower value",0.986 (inactive) and 0.997 (inactive)
same,normalized growth,"locus YLL001W, strain dnm1, stronger effect = lower value",0.978 (inactive) and 0.993 (inactive)
same,normalized growth,"locus YLL026W, stronger effect = lower value",0.975 (inactive) and 0.996 (inactive)
same,normalized growth,"locus YLL041C, strain sdh2, stronger effect = lower value",0.992 (inactive) and 0.988 (inactive)
same,normalized growth,"locus YLR027C, strain aat2, stronger effect = lower value",0.987 (inactive) and 0.983 (inactive)
same,normalized growth,"locus YLR113W, strain HOG1, stronger effect = lower value",1.1 (inactive) and 0.156 (active)
same,normalized growth,"locus YLR221C, strain rsa3, stronger effect = lower value",0.984 (inactive) and 0.937 (inactive)
same,normalized growth,"locus YLR258W, strain gsy2, stronger effect = lower value",0.981 (inactive) and 1.01 (inactive)
same,normalized growth,"locus YLR262C, strain YPT6 (second series), stronger effect = lower value",0.978 (inactive) and 0.977 (inactive)
same,normalized growth,"locus YLR320W, strain mms22, stronger effect = lower value",0.998 (inactive) and 0.925 (inactive)
same,normalized growth,"locus YLR342W, strain FKS1, stronger effect = lower value",0.98 (inactive) and 0.989 (inactive)
same,normalized growth,"locus YLR357W, strain rsc2, stronger effect = lower value",0.948 (inactive) and 0.927 (inactive)
same,normalized growth,"locus YLR370C, strain arc18, stronger effect = lower value",0.987 (inactive) and 1 (inactive)
same,normalized growth,"locus YLR384C, strain iki3, stronger effect = lower value",0.968 (inactive) and 0.985 (inactive)
same,normalized growth,"locus YML120C, strain ndi1, stronger effect = lower value",0.997 (inactive) and 0.931 (inactive)
same,normalized growth,"locus YMR058W, strain fet3, stronger effect = lower value",0.981 (inactive) and 0.952 (inactive)
same,normalized growth,"locus YMR125W, strain sto1, stronger effect = lower value",0.938 (inactive) and 0.956 (inactive)
same,normalized growth,"locus YMR129W, stronger effect = lower value",0.993 (inactive) and 0.997 (inactive)
same,normalized growth,"locus YMR205C, strain PFK2, stronger effect = lower value",0.966 (inactive) and 1.04 (inactive)
same,normalized growth,"locus YMR231W, strain pep5, stronger effect = lower value",0.97 (inactive) and 0.951 (inactive)
same,normalized growth,"locus YNL071W, strain lat1, stronger effect = lower value",0.982 (inactive) and 0.953 (inactive)
same,normalized growth,"locus YNL183C, strain NPR1, stronger effect = lower value",0.933 (inactive) and 0.0268 (active)
same,normalized growth,"locus YNL209W, strain ssb2, stronger effect = lower value",0.979 (inactive) and 0.984 (inactive)
same,normalized growth,"locus YNL248C, strain rpa49, stronger effect = lower value",1.01 (inactive) and 0.852 (active)
same,normalized growth,"locus YNL322C, strain KRE1 (second series), stronger effect = lower value",0.981 (inactive) and 0.991 (inactive)
same,normalized growth,"locus YNR049C, strain mso1, stronger effect = lower value",0.979 (inactive) and 0.992 (inactive)
same,normalized growth,"locus YOR001W, strain rrp6, stronger effect = lower value",0.987 (inactive) and 0.93 (inactive)
same,normalized growth,"locus YOR070C, strain gyp1, stronger effect = lower value",0.974 (inactive) and 0.975 (inactive)
same,normalized growth,"locus YOR080W, strain dia2, stronger effect = lower value",0.965 (inactive) and 0.987 (inactive)
same,normalized growth,"locus YOR083W, strain WHI5, stronger effect = lower value",1.01 (inactive) and 0.909 (inactive)
same,normalized growth,"locus YOR106W, strain vam3, stronger effect = lower value",1.01 (inactive) and 0.925 (inactive)
same,normalized growth,"locus YOR231W, strain MKK1, stronger effect = lower value",0.953 (inactive) and 0.105 (active)
same,normalized growth,"locus YOR265W, strain rbl2, stronger effect = lower value",0.981 (inactive) and 0.986 (inactive)
same,normalized growth,"locus YOR270C, strain vph1, stronger effect = lower value",1.01 (inactive) and 0.771 (active)
same,normalized growth,"locus YOR290C, strain snf2, stronger effect = lower value",0.992 (inactive) and 0.916 (inactive)
same,normalized growth,"locus YPL051W, strain arl3, stronger effect = lower value",0.986 (inactive) and 0.967 (inactive)
same,normalized growth,"locus YPL078C, strain atp4, stronger effect = lower value",0.982 (inactive) and 0.88 (active)
same,normalized growth,"locus YPL106C, strain sse1, stronger effect = lower value",0.988 (inactive) and 1.04 (inactive)
same,normalized growth,"locus YPL240C, strain hsp82, stronger effect = lower value",0.986 (inactive) and 1 (inactive)
same,normalized growth,"locus YPL256C, strain CLN2, stronger effect = lower value",1.01 (inactive) and 0.114 (active)
